The values below come from PubChem BioAssay AID434970 (Sanford-Burnham Center for Chemical Genomics, 2010).

The structures appear in SMILES notation. About 310 (2.8%) of roughly 11,000 compounds were called active. Rule as the data show it: active = activity change below about -85%; inactive = the rest. Only a selection was taken, and actives are over-represented in it overall.

The assay relates to intestinal alkaline phosphatase [Mus musculus]. Description: activators of mouse IAP, confirmation, biochemical, luminescence, single concentration (AID 434970). The following applies: purified mouse IAP, CDP-Star luminescence, 30 min, at 10 µM; activation factor: measured here: IAP activation factor, stronger effect = higher value; activity change, negative = activation: stronger effect = lower value.
As to `Cc1cc(NC(=O)CN2C(=O)C3CC=CCC3C2=O)no1` (stereo not drawn), the activation factor came out at 0.929 and the activity change, negative = activation is 7.05% (inactive).

`CCOC(=O)c1cccc(NC(=O)Nc2cc(OC)ccc2OC)c1`: the activation factor turned out to be 1.69 and the activity change, negative = activation was -68.8% (inactive).

Take `Cc1ccc(C(=O)O)cc1S(=O)(=O)N1CCSCC1`: the activation factor came to 0.916 and the activity change, negative = activation was 8.35% (inactive).

Take `O=C(Nc1ccc(Cl)c(Cl)c1)N1CCSCC1`: the activation factor came to 1.13 and the activity change, negative = activation was -13.4% (inactive).

As to `CC1(C)Cc2c(sc3c2C2=NCCN2C=N3)CO1`, the activation factor was 0.94 and the activity change, negative = activation is 5.95% (inactive).

For the molecule `C=CCn1cc(CN2CCC(C(=O)Nc3cccc(-c4cccc(F)c4)c3)CC2)c(C)n1`, the activation factor is 2.94 and the activity change, negative = activation was -194% (active).

Take `CCC1CCCCN1CCCNC(=O)CNC(=O)Cn1ccc2ccccc2c1=O` (stereo not drawn): the activation factor stood at 0.926 and the activity change, negative = activation was 7.35% (inactive).

With `Cc1sc2nc(CN3CCOCC3)nc(NS(=O)(=O)c3ccc4c(c3)OCCO4)c2c1C`, the activation factor was found to be 0.956 and the activity change, negative = activation was 4.4% (inactive).

Regarding `CCn1ncc(CN2CCC(C(=O)Nc3cccc(-c4cccc(F)c4)c3)CC2)c1C`, the activation factor amounted to 2.83 and the activity change, negative = activation was -183% (active).

For the molecule `CCCC1C2C(=O)N(c3ccccc3OCC)C(=O)C2ON1c1ccccc1` (stereo not drawn), the activation factor is 1.1 and the activity change, negative = activation is -9.6% (inactive).

`OCCCn1c(-c2ccccc2)n[nH]c1=S`: the activation factor came to 1.02 and the activity change, negative = activation was -1.9% (inactive).

As to `Cc1ccc(NC(=O)c2ncn(CC(=O)NCC(C)c3ccccc3)n2)cc1C` (stereo not drawn), the activation factor was 0.995 and the activity change, negative = activation was 0.5% (inactive).

With `CCOC(=O)c1ccc(N2CCN(c3ccc(F)cc3)CC2)c(NC(=O)Nc2cccc(OC)c2)c1`, the activation factor amounted to 1.55 and the activity change, negative = activation is -55% (inactive).

For `CCn1cc(CN2CCC(C(=O)Nc3cccc(-c4cccc(Cl)c4)c3)CC2)c(C)n1`, the activation factor worked out at 4.96 and the activity change, negative = activation was -396% (active).

Turning to `COc1cccc(-c2cc(C(F)(F)F)n3ncc(C(=O)NCC4CCCO4)c3n2)c1` (stereo not drawn), the activation factor was determined as 1.05 and the activity change, negative = activation is -4.65% (inactive).

Consider `COc1ccc(C2CC(c3cccc(C(F)(F)F)c3)=NN2c2ccc(S(N)(=O)=O)cc2)cc1` (stereo not drawn), for which the activation factor is 1.51 and the activity change, negative = activation is -50.8% (inactive).

In the case of `O=C(NCc1ccc(Cl)cc1Cl)C1CCN(S(=O)(=O)c2ccc3c(c2)OCCCO3)CC1`, the activation factor is 1.48 and the activity change, negative = activation was -48.2% (inactive).

For the molecule `CCCOc1ccc(C(=O)NCCO)cc1`, the activation factor amounted to 1.01 and the activity change, negative = activation is -1.1% (inactive).

As for `COc1ccc(OC)c(NC(=O)C2C3CCC(C3=C(C)C)C2C(=O)O)c1` (stereo not drawn), the activation factor worked out at 0.891 and the activity change, negative = activation is 10.9% (inactive).

For the molecule `CCOc1ccccc1NC(=O)N1CCC(NC(=O)c2cccc(C)c2)CC1`, the activation factor came out at 0.98 and the activity change, negative = activation was 2% (inactive).

Regarding `COc1cccc(NC(=O)Nc2ccc3c(c2)CCC3)c1`, the activation factor is 2.9 and the activity change, negative = activation was -190% (active).

`Cc1[nH]ccc(=O)c1OCc1c(Cl)cccc1Cl`: the activation factor was found to be 0.957 and the activity change, negative = activation was 4.3% (inactive).

For `COc1ccc(S(=O)(=O)NCCc2ccc(F)cc2)cc1`, the activation factor was determined as 0.961 and the activity change, negative = activation is 3.9% (inactive).

Take `Cc1ccc(S(=O)(=O)N2CCC(C(=O)Nc3ccc(S(=O)(=O)N4CCCC4)cc3)CC2)cc1C`: the activation factor was 2.22 and the activity change, negative = activation is -122% (active).

With `CCN(CC)S(=O)(=O)c1cccc(C(=O)Nc2cccc(C)c2)c1`, the activation factor turned out to be 0.938 and the activity change, negative = activation was 6.2% (inactive).

Regarding `O=C(C[C@H]1C[C@H](C(=O)N2CCCCC2)[C@@]2(CCc3ccccc3)c3[nH]c4ccc(Cl)cc4c3CCN2C1=O)NCc1cccc(C(F)(F)F)c1`, the activation factor came out at 1.15 and the activity change, negative = activation is -15% (inactive).

`Fc1ccccc1CNC(=S)Nc1ccc(Cl)cc1`: the activation factor was determined as 1.38 and the activity change, negative = activation was -38.1% (inactive).

Consider `Cc1ccccc1-n1nc(C(=O)O)c(C)c(C#N)c1=O`, for which the activation factor was 0.98 and the activity change, negative = activation was 2.05% (inactive).

Take `CC(C)c1ccc(NC(=S)NC2CCCCCC2)cc1`: the activation factor came to 1.39 and the activity change, negative = activation was -38.9% (inactive).

As for `CCOC(=O)CSc1nc(-c2ccc(OC)cc2)ns1`, the activation factor was found to be 1 and the activity change, negative = activation was 0.05% (inactive).

On to `Cc1noc(C)c1S(=O)(=O)N1CCC(C(=O)NCCN2CCC(C)CC2)CC1`, for which the activation factor came out at 1.01 and the activity change, negative = activation was -1.4% (inactive).

For the molecule `Cc1ccc(C(=O)Nc2nncs2)cc1S(=O)(=O)N1CCOCC1`, the activation factor was 0.927 and the activity change, negative = activation was 7.35% (inactive).

With `COc1ccc(Cl)cc1NC(=S)NCCC(c1ccccc1)c1ccccc1`, the activation factor stood at 2.07 and the activity change, negative = activation is -107% (active).

As for `FC(F)(F)c1cccc(NC(=S)NCc2ccc(Cl)cc2)c1`, the activation factor amounted to 1.18 and the activity change, negative = activation was -18.2% (inactive).

As for `O=C(NCCc1ccc(Cl)cc1)c1cccnc1`, the activation factor amounted to 0.957 and the activity change, negative = activation is 4.3% (inactive).

Regarding `CCCCNC(=O)C1CCN(C/C(C)=C/c2ccccc2)CC1`, the activation factor is 1.02 and the activity change, negative = activation is -1.8% (inactive).

Consider `COc1ccccc1CNC(=O)Cn1cccc1`, for which the activation factor came to 0.944 and the activity change, negative = activation was 5.65% (inactive).

`COc1ccc(C2CC(c3ccccc3Cl)=NN2c2ccc(S(N)(=O)=O)cc2)cc1` (stereo not drawn): the activation factor was found to be 2.18 and the activity change, negative = activation is -118% (active).

Take `CN(C)S(=O)(=O)n1cnc(-c2ccccc2)c1-c1ccccc1`: the activation factor came out at 1.06 and the activity change, negative = activation is -5.85% (inactive).

As to `Cc1cnc(NC(=O)c2ccco2)s1`, the activation factor turned out to be 0.954 and the activity change, negative = activation was 4.55% (inactive).

For the molecule `COc1ccc(CN(CC(O)COCc2ccccc2)S(=O)(=O)c2ccccc2Br)cc1OC` (stereo not drawn), the activation factor is 1.04 and the activity change, negative = activation is -3.55% (inactive).

For the molecule `CC(C)NC(=O)N(C)C[C@H]1Oc2ccc(NC(=O)Nc3ccc(C(F)(F)F)cc3)cc2C(=O)N([C@H](C)CO)C[C@@H]1C`, the activation factor was found to be 1.96 and the activity change, negative = activation is -96.3% (inactive).

`CCCCOc1ccc(NC2=NC3(CCCCC3)N=C(N)N2)cc1`: the activation factor was found to be 5.53 and the activity change, negative = activation is -453% (active).

As to `COc1ccc(Nc2nc(N)nc(CSc3nccc(C)n3)n2)cc1`, the activation factor came out at 1.04 and the activity change, negative = activation was -3.9% (inactive).
